High-throughput results from PubChem.
Only some compounds are listed: those with a hit (about 1.1% of all), similar ones and a draw of the others.
BJeLR lethal: BJeLR cell viability loss; BJeLR (HRASV12) viability, CellTiter-Glo ATP luminescence, 48 h; inhibition, % (no concentration beside the values); hit rate 0.17% among 300,000; AID 1554; in the data active means inhibition above about 50%; inconclusive means no clear call, values can overlap the other calls
MazF activator: increases E. coli MazEF RNase cleavage of RNA; FAM/BHQ RNA-DNA oligo cleavage fluorescence, 5 h; activation, % at 20 µM; hit rate 0.32% among 350,000; AID 504720; in the data active means activation above about 50%
Target sequence (P0AE70 whole entry, looked up): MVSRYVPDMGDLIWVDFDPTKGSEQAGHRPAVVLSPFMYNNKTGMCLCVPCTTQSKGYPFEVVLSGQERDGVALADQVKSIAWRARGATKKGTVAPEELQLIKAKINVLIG
PrP UTR inh: inhibition of PrP 5' UTR reporter expression | hit rate 0.35% among 340,000 | AID 488862 | cell-based PrP 5' UTR mRNA reporter, plate reader | inhibition, % (concentration not given with the values); in the data active means inhibition above about 52%; further: 0 = median of the neutral control wells
PrPC surface inh: reduces human prion protein on the cell surface; P04156; hit rate 0.43% among 370,000; cell surface PrPC, TR-FRET read-out; inhibition, % at 13.8 µM; in the data active means inhibition above about 24%; further: 0% = median of the test wells and 100% = reference compound wells
PrP UTR cherry: prion 5' UTR mRNA inhibition, cherry-pick retest | cell-based prion protein 5' UTR reporter, plate reader | shares compounds with PrP UTR inh | hit rate 48% among 1,100 | inhibition, % at 2.5 µM; in the data active means inhibition above about 54%; inconclusive means no clear call, values can overlap the other calls
Active calls of the source: *; ? = inconclusive; / = no result shown.

SMILES	BJeLR lethal	MazF activator	PrP UTR inh	PrPC surface inh	PrP UTR cherry
COCCn1c(C)cc(C2=NNC(=Nc3ccccc3F)SC2)c1C	4	-2	67*	-7	?
CC1CCCC=CC2CC(OC(=O)CN(C)C)CC2C(O)C=CC(=O)O1 (stereo not drawn)	/	3	81*	90*	90*
O=C(Nc1ccccc1C(=O)NCC1CC1)c1cccs1	/	/	/	-7	/
COC(=O)Nc1ccc(S(=O)(=O)N2CCCCC2C(=O)NCc2ccco2)cc1 (stereo not drawn)	7	-24	89*	-3	27
O=C(CCCCCn1c(=S)[nH]c2ccc(Br)cc2c1=O)NCC1CCCO1 (stereo not drawn)	-7	7	-13	-1	/
COC(=O)C1=CO[C@@H](O[C@@H]2O[C@H](CO)[C@@H](O)[C@H](O)[C@H]2O)C2C1C=C[C@@]2(O)CO (stereo partly drawn)	/	-15	76*	0	-29
Cc1cn([C@H]2C[C@H](O)[C@@H](CCC(=O)NCCc3c[nH]c4ccccc34)O2)c(=O)[nH]c1=O	/	16	59*	2	-54
O=C(c1cc(Cl)ccc1F)N1CCCC(c2nc(-c3cccs3)no2)C1 (stereo not drawn)	/	/	/	-1	/
O=c1cc(-c2ccc(Cl)c(Cl)c2)[nH][nH]1	3	-25	57*	0	-20
CC1CCCN(c2ncnc3c2cnn3-c2ccc(Cl)cc2)C1 (stereo not drawn)	1	-2	88*	-3	84*
O=[N+]([O-])c1cc(Cl)ccc1N1CCN(c2ccccc2O)CC1	6	0	-13	-7	/
CC(=O)Nc1ccc(SCC(=O)c2cc(C)n(-c3ccccc3F)c2C)cc1	1	-9	68*	4	21
COC(CNC(=O)[C@H](Cc1c[nH]c2ccccc12)NC1(C(=O)NCc2ccccc2)CCCCC1)OC	/	/	/	-6	/
O=C(C1CC(=O)N(c2ccc3c(c2)OCCO3)C1)N1CCN(Cc2ccccc2F)CC1 (stereo not drawn)	/	8	86*	7	-9
CC[C@H](C)NC(=O)CCCCCn1c(=S)[nH]c2c([nH]c3ccc(OC)cc32)c1=O	-6	5	66*	-1	-15
CCN(CCO)c1ccc(Nc2cc(-c3ccc(-c4ccccc4)cc3)ncn2)cc1	/	/	/	11	/
CNC[C@@H]1OCc2ccccc2-c2c(n(C)c3ccccc23)C(=O)N([C@@H](C)CO)C[C@@H]1C	/	/	/	-9	/
CC1CCc2c(sc(NC(=O)CSc3ncn[nH]3)c2C#N)C1 (stereo not drawn)	-4	-9	70*	4	79*
CCCCNC(=O)N1CCCC1C(=O)Nc1cccc(OC)c1 (stereo not drawn)	/	/	/	-5	/
CCOC(=O)c1ccc(NC(=O)CSc2nnc(-c3cccc(C)c3)n2C)cc1	/	/	/	-2	/
CN(C)c1cc(Nc2ccc(O)cc2)c([N+](=O)[O-])c2nonc12	-14	4	-3	-10	/
COC(=O)[C@]12C[C@H](CC(=O)NCc3ccccc3)C(=O)N(Cc3ccco3)C1=C[C@H](COCc1ccccc1)O[C@@H]2C	/	/	/	-3	/
CCOc1ccc(N(CC(=O)N2CCc3ccccc32)S(=O)(=O)c2c(C)noc2C)cc1	1	11	79*	-5	9
NC(=O)c1nsc(C(=O)N(CC(=O)NCc2ccc3c(c2)OCO3)C2CCCC2)c1N	5	2	76*	-2	-16
COC(=O)C1=C(C)N(Cc2ccccc2)C(=S)NC1c1ccc(Br)cc1 (stereo not drawn)	/	/	/	16	/
SMILES	BJeLR lethal	MazF activator	PrP UTR inh	PrPC surface inh	PrP UTR cherry
COc1cccc(CC(=O)NCC2CCN(C(=O)C(=O)c3cccs3)CC2)c1	/	/	/	-9	/
N#CC1=C(N)OC2=C(CCc3ccccc32)C1c1ccccc1 (stereo not drawn)	33	-8	58*	0	90*
C[C@]12CCC3C(CCC4=CC(O)CC[C@@]43/C=N/O)C1(O)CCC2C1=CC(=O)OC1 (stereo partly drawn)	69*	7	80*	2	70*
Cc1cc(SCC(=O)OC/C(O)=C(\C#N)c2nc3ccccc3[nH]2)c(C)cc1Br	11	-10	-39	-2	/
COc1ccc(CCNc2ccc(C(=O)O)cc2[N+](=O)[O-])cc1OC	7	-14	62*	-28	10
COC(=O)[C@]12C[C@H](CC(=O)N3CCN(C(=O)c4ccco4)CC3)C(=O)N(Cc3ccc4c(c3)OCO4)C1=C[C@H](C(C)(C)C)O[C@@H]2C	/	/	/	-10	/
COc1cc(-c2nc3ccccn3c2NCc2ccccc2)ccc1SC1CCCCC1	8	-17	-8	/	/
COC(=O)[C@]12C[C@H](CC(=O)NCc3cccc(C(F)(F)F)c3)C(=O)N(Cc3ccc(Cl)cc3Cl)C1=C[C@H](COCc1ccccc1)O[C@@H]2C	/	/	/	-3	/
COc1ccc(-n2c(Cc3cc(=O)[nH]c(=O)[nH]3)nnc2SCC(=O)Nc2ccccc2)cc1	6	6	57*	-7	9
CCOC(=O)[C@@]12CCCC=C1N(CCc1ccc(Cl)cc1)C(=O)[C@H]2CC(=O)N1CCCCC1	/	/	/	4	/
CCOC(=O)c1c(SCCN2CCCC2)n(-c2ccccc2)c(=S)n(-c2ccccc2)c1=O	/	0	65*	-10	21
CCOCCOC(=O)c1[nH]c2c(c1C)C(=O)CC(c1ccccc1)C2 (stereo not drawn)	53*	8	81*	21	91*
C[C@H]1C2CC(OC(=O)Nc3ccc(C(F)(F)F)cc3)C(C2)[C@H]2CCCCN21 (stereo partly drawn)	/	/	/	3	/
CC(C)OC(=O)CC(=O)CSc1nc2c(c(-c3cccs3)c1C#N)CCC2	5	-8	-28	-1	/
CCOCCOC(=O)c1[nH]c2c(c1C)C(=O)CC(c1cccs1)C2 (stereo not drawn)	65*	7	65*	9	87*
C/C(=N\NC(=O)c1ccccc1NC(=O)c1ccc(Cl)cc1)c1ccncc1	132*	2	76*	9	70*
COc1ccc(C(=O)NC(=O)Nc2cc(C)ccn2)cc1	9	-13	61*	5	64*
C[C@H]1O[C@@H](OC2CC[C@]3(C=O)[C@H]4CC[C@]5(C)[C@@H](C6=CC(=O)OC6)CC[C@]5(O)[C@@H]4CC[C@]3(O)C2)CC2OC(C)(C)OC21 (stereo partly drawn)	69*	13	84*	-4	85*
C[C@@H]1C[C@@H]2O[C@H]2CCCCC(=O)Cc2cc(O)cc(O)c2C(=O)O1	/	/	/	-1	/
O=C(Nc1cccc2ncccc12)c1cccnc1	-10	-5	74*	-1	1
COC(=O)c1c(-c2ccc(OC)cc2)c2c(c3c4cc(OC)ccc4n(C(=O)c4ccccc4)c13)C(=O)N(C)C2	/	/	/	-2	/
O=C1NC(=O)C(=Cc2cc3c(cc2[N+](=O)[O-])OCO3)C(=O)N1	-19	25	-6	-8	/
Cc1nc2ccccc2c(=O)n1/N=C/c1c(O)ccc2oc3c(c12)CCCC3	-1	-16	61*	-4	-2
